Source: PubChem BioAssay AID624330 (Southern Research Specialized Biocontainment Screening …, 2012)
Among all 340,000 compounds or so, about 2,100 (0.62%) were called active. Not all results are given here. Results with a measured potency or affinity are listed apart. Unmarked numbers belong to inactive results.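 How the source made its calls: active means first-screen hits whose inhibition reached a set limit at any dose in the follow-up dose series; inconclusive means inhibition above the set first-screen limit but never retested; inactive means the rest.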

These compounds were tested against Rac GTPase-activating protein 1 (Homo sapiens) (UniProt Q9H0H5) (assay: MgcRacGAP GTPase-activating activity inhibitors, confirmation, biochemical, ADP Hunter fluorescence, primary and confirmatory (AID 624330;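 further: fluorescence reports GDP produced by GAP-driven GTP hydrolysis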)). Conditions: MgcRacGAP-stimulated Rac1 GTP hydrolysis, at 30 µM, stronger effect = higher value, GST-tagged Rac1 F28L mutant substrate.
Rac GTPase-activating protein 1 (Homo sapiens), sequence (Q9H0H5 whole entry, looked up): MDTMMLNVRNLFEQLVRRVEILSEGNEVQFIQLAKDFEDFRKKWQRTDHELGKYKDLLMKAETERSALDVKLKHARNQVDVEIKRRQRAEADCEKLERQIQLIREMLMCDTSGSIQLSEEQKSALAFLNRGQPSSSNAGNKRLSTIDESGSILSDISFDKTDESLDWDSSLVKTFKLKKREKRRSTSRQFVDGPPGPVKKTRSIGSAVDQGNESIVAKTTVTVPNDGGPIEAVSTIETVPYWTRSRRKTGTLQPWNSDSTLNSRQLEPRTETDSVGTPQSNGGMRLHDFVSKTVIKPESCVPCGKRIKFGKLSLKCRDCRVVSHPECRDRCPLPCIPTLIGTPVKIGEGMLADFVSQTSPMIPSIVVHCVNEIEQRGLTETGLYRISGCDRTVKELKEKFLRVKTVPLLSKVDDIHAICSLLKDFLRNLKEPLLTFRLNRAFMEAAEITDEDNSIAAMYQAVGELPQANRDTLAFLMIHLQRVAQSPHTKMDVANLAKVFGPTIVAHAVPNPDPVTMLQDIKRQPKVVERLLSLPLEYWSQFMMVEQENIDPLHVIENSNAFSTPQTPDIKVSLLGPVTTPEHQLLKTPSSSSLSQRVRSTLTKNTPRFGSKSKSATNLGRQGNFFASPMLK

| Structure (SMILES) | inhibition |
| --- | --- |
| C[C@]12c3[nH]c4cc(-c5ccco5)ccc4c3CCN1C(=O)[C@@H](CC(=O)NCc1cccc(C(F)(F)F)c1)C[C@@H]2C(=O)N1CCCCC1 | 10.5% |
| CC(C)NC(=O)c1ccc(N(Cc2ccccc2)S(C)(=O)=O)cc1 | 4.09% |
| O=S(=O)(NCC1(N2CCOCC2)CCCCC1)c1ccccc1Cl | -7.11% |
| CN1CCN(CCCC(=O)c2ccc(C3CCCC3)cc2)CC1 | 6.04% |
| O=C(O)c1cc([N+](=O)[O-])c(N2CCCC2)c([N+](=O)[O-])c1 | 9.56% |
| CCc1ccc(N(CC(=O)NC(C)(C)C)C(=O)CNC(=O)c2cccs2)cc1 | 11.2% |
| CCOC(=O)c1c(NC(=O)CCl)sc(CN(C)C)c1-c1ccccc1 | -14% |
| Cn1c(=O)c2c(ncn2Cc2cccc(Cl)c2)n(C)c1=O | 9.29% |
| O=C(CCC1CCCC1)N1CCC(N2CCCCCC2)CC1 | 21.7% |
| Cc1ccc(OCC(=O)N2CCCCCCC2)cc1 | 9.5% |
| Cc1ccc(S(=O)(=O)N2CCN(CC3CC4C=CC3C4)CC2)cc1 (stereo not given) | 23.4% |
| O=C(CCC1CCCC1)N1CCN(C(=O)C2CC2)CC1 | -4.27% |
| Cc1ccc(OCC(=O)N2CCN(S(C)(=O)=O)CC2)cc1 | 11.9% |
| CCN1CCN(CC2CC3C=CC2C3)CC1 (stereo not given) | 24.6% |
| O=C(c1ccccc1F)N1CCN(CC2CC3C=CC2C3)CC1 (stereo not given) | 27.7% |
| C1=CC2CC1CC2CN1CCN(c2ccccc2)CC1 (stereo not given) | 14.6% |
| COc1ccccc1CN1CC(C(=O)NCC2(O)CCCCC2)CCC1=O (stereo not given) | -29.3% |
| ONC=Nc1cccc2nonc12 | 4.4% |
| Cc1ccccc1NC(=O)COC(=O)c1cccc(S(=O)(=O)N2CCCCC2)c1 | 0.63% |
| COc1ccc(CCN(C(=O)C(F)(F)F)C(C(=O)NC2CCCCC2)c2ccc(C)s2)cc1OC (stereo not given) | 4.06% |
| Cc1ccc(S(=O)(=O)N2CCN(C(=O)N(C)C)CC2)cc1 | 2.84% |
| O=C(Nn1cnc2ccccc2c1=O)c1ccc(Cl)c([N+](=O)[O-])c1 | 9.36% |
| COn1c(-n2nc(C)cc2C)nc2ccccc2c1=O | 3.26% |
| CCS(=O)(=O)N1CCN(CC2CC3C=CC2C3)CC1 (stereo not given) | 3.64% |

| Structure (SMILES) | inhibition |
| --- | --- |
| CS(=O)(=O)N1CCN(CC2CC3C=CC2C3)CC1 (stereo not given) | 26.4% |
| O=C(COc1ccccc1)N1CCCC1 | 2.28% |
| O=C(COc1ccccc1)N1CCN(C(=O)COc2ccccc2)CC1 | 2.47% |
| S=C(Cc1ccccc1)NCCc1ccccc1 | 9.14% |
| Cc1noc(C)c1N=Nc1ccc(Br)cc1C(=O)O | 4.04% |
| O=C(NCc1ccc(Cl)cc1)c1ccncc1 | 6.54% |
| O=C(COn1nnc2ccc(S(=O)(=O)N3CCOCC3)cc21)NCc1cccc(Cl)c1 | 13.7% |
| COc1cc(C(=O)C(=O)c2cc(OC)c(O)c(OC)c2)cc(OC)c1O | 7.13% |
| COc1cc(Cc2cc(OC)c(O)c(OC)c2)cc(OC)c1O | 6.74% |
| Cc1ccc(S(=O)(=O)N2CCOCC2)cc1C(=O)Nc1nc(-c2ccccn2)cs1 | 13.7% |
| CCOc1ccc(S(=O)(=O)N2CCN(CC)CC2)cc1NC(=O)c1ccccc1F | 0.51% |
| CCOc1cc(NC(=O)c2ccccc2OC)c(OCC)cc1NC(=O)c1ccccc1 | -3.11% |
| CCn1c(C)cc(/C=C2/SC(=O)N(CC(=O)N3CCCC3)C2=O)c1C | 8.19% |
| Cn1cnc2c1c(=O)n(Cc1cccc(Br)c1)c(=O)n2C | 0.32% |
| O=c1cc(-c2ccccc2)oc2cc(O)c(O)c(O)c12 | -59.8% |
| COc1c2ccoc2cc2oc(C)cc(=O)c12 | 6.29% |
| COc1cc2c(cc1OC)CN(CC(=O)Nc1ccccc1C(=O)NC1CC1)CC2 | -6.05% |
| CCOC(=O)c1sc(N2C(=O)C(O)=C(C(=O)c3ccco3)C2c2ccc(C)o2)nc1C (stereo not given) | 12.2% |
| CN=C1S/C(=C\c2ccc(SC)cc2)C(=O)N1C | 7.27% |
| CN=C1S/C(=C\c2ccc(Cl)cc2)C(=O)N1C | 3.04% |
| O=C1COc2ccc(C(=O)COC(=O)Cc3ccc(Cl)cc3)cc2N1 | 9.6% |
| COc1ccccc1C1NC(c2ccccc2OC)C(C)C(=O)C1C (stereo not given) | -2.35% |
| COc1ccc(C2NC(c3ccc(OC)c(OC)c3OC)C(C)C(=O)C2C)c(OC)c1OC (stereo not given) | 1.64% |
| O=C(N/N=C/c1ccc(N2CCOCC2)c([N+](=O)[O-])c1)c1ccc(F)cc1 | 7.08% |

| Structure (SMILES) | inhibition |
| --- | --- |
| O=C(O)c1ccccc1NS(=O)(=O)c1ccc(NN=Cc2ccc(F)cc2)c([N+](=O)[O-])c1 | 6.4% |
| CCOc1ccc(C=NNc2ccc(S(=O)(=O)Nc3ccccc3C(=O)O)cc2[N+](=O)[O-])cc1 | 15.4% |
| CCOc1ccc(C=NNc2ccc(S(=O)(=O)Nc3ccccc3C(=O)O)cc2[N+](=O)[O-])cc1OC | 10% |
| CC(=O)Nc1ccc(C=NNc2ccc(S(=O)(=O)Nc3ccccc3C(=O)O)cc2[N+](=O)[O-])cc1 | 15.7% |
| CCOCCCNC(=O)c1cc2cc3cc(OC)ccc3nc2o1 | 11.9% |
| CCc1nc(SCC(=O)NNC(=O)c2ccc(OC)cc2)c2ccccc2n1 | -0.86% |
| CN(Cc1ccccc1)C(=O)CCC1CCN(C(=O)c2ccccc2C(F)(F)F)CC1 | -5.88% |
| COc1ccc(NC(=O)CS(=O)CC(=O)Nc2ccc(OC)c(OC)c2)cc1 (stereo not given) | -4.61% |
| O=C(COC(=O)CC1CC2CCC1C2)Nc1ccc(Cl)c(S(=O)(=O)N2CCOCC2)c1 (stereo not given) | 6.02% |
| CCN1CCN(C(=O)c2ccc(C)c(S(=O)(=O)Nc3cccc(C)c3)c2)CC1 | 3.11% |
| O=C(c1ccc(Cn2cc(Br)cn2)cc1)N1N=C(C(F)F)CC1(O)C(F)F (stereo not given) | 0.1% |
| CCCc1nc(NCc2ccncc2)c2nnn(Cc3ccccc3F)c2n1 | 10.9% |
| COc1cc2c(cc1NC(=O)Nc1ccc(C)cc1)oc1ccccc12 | 2.58% |
| COc1cc2c(cc1NC(=O)Nc1ccccc1)oc1ccccc12 | -0.72% |
| COc1ccc(CNC(=O)Nc2cccc(C(F)(F)F)c2)cc1OC | 6.37% |
| COc1cc2c(cc1NC(=O)Nc1cccc(C)c1)oc1ccccc12 | 9.41% |
| COc1cccc(NC(=O)CN2C(=O)NC(C)(c3ccc(C)cc3)C2=O)c1 (stereo not given) | 6.36% |
| COc1ccccc1Nc1nc(N)nc(CSc2nncn2C)n1 | 5.08% |
| CC(=O)c1ccc(NC(=O)CSc2nc(Nc3ccccc3)nc(N3CCOCC3)n2)cc1 | 8.08% |
| Cc1ccc(CNC(=O)C2CCCC2)cc1 | 6.2% |
| CCN(CC)c1ccc(CN2CCC(C(=O)NCc3ccc(C)cc3)CC2)cc1 | 36.2% |
| COc1ccc(CCNc2ccc(S(=O)(=O)N3CCN(C)CC3)cc2[N+](=O)[O-])cc1 | 1.77% |
| CC(/C=C1\N=C(SCc2ccccc2)SC1=O)=C\c1ccccc1 | 3% |
| C/C(=N/NC(=O)CNC(=O)/C=C/c1ccco1)c1ccc(Cl)cc1 | 18.5% |

| Structure (SMILES) | inhibition |
| --- | --- |
| COc1ccc(/C(C)=N/NC(=O)CNC(=O)/C=C\c2ccco2)cc1 | 1.11% |
| COCCCN(CC(=O)Nc1ccc(N2CCOCC2)cc1)S(=O)(=O)c1ccccc1 | 5.72% |
| CCn1c(SC(C)C)nnc1-c1c[nH]c2ccccc12 | 7.88% |
| C=CCn1c(SCC(N)=O)nnc1-c1ccccc1O | 4.07% |
| C=CCn1c(SCC(=O)O)nnc1-c1ccccc1 | -4.43% |
| CC(C)Sc1nc2sc(-c3ccccc3)cc2c(=O)n1N | 11.4% |
| CN(C)C(CNC(=O)C1CC(=O)N(Cc2ccccc2)C1)c1ccccc1 (stereo not given) | 5.5% |
| CC(C)C[C@@]12C(=O)N(c3cccc(Cl)c3)C(=O)N1[C@H](c1ccc(Br)cc1)[C@@H]1C(=O)N(C(C)(C)C)C(=O)[C@@H]12 | -10.5% |
| CCn1ccnc1CN(C)C(=O)CCc1nnc(CCCc2ccccc2)o1 | -6.18% |
| CCCc1cc(-n2cnc3ccccc32)n2c(nc3ccccc32)c1C#N | 11% |
| CCCc1cc(-n2ccnc2)n2c(nc3ccccc32)c1C#N | -0.61% |
| COc1ccc(Br)c(C(=O)OCC(=O)NC2CCCCCC2)c1 | 8.08% |
| CCCCN1C(=O)C(CC(=O)NCCc2ccccn2)CC(C(=O)N2CCOCC2)=C1C (stereo not given) | 11.8% |
| CN(c1ccc(C(=O)Nc2ccccc2C(F)(F)F)cc1)S(C)(=O)=O | 5.77% |
| Cc1cc(C)n(C(=O)c2ccc(Cn3nc(C)c(Br)c3C)o2)n1 | 4.85% |
| Nc1c(C(=O)N2CCOCC2)sc(=S)n1-c1ccccc1 | 11.6% |
| Nc1c(C(=O)N2CCCCC2)sc(=S)n1-c1ccccc1 | 10.5% |
| NC(=O)c1ccccc1NC(=O)C1CCCO1 (stereo not given) | 5.38% |
| C/C(O)=C(\C#N)c1nc2ccccc2[nH]1 | 6.3% |
| C/C(O)=C(/C#N)c1nc2ccccc2[nH]1 | 9.91% |
| CCc1cccc(C)c1NC(=O)CC(C)(C)CC(=O)O | -15.4% |
| Cc1ccc(N/N=C(\C#N)C(N)=S)cc1C | 14.2% |
| COc1ccc(CC(=O)Nc2cc(S(=O)(=O)N3CCOCC3)ccc2N2CCCC2)cc1 | -0.25% |
